# Screening results from PubChem.
# Most compounds without a hit are left out; they make up all but 1.1% or so of the library.
# GalR3 antag – human GalR3 antagonism; 0.44% of 360,000 active; inhibition, % at 3 µM; AID 651719; HEK293 GalR3-CNG cAMP membrane potential fluorescence; galR3 body fused to GalR1 C-terminus; O60755;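 active = inhibition above the screen-wide average plus 3 SD, cut at about 13% in these data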;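 note: forskolin and galanin both at EC90 stimulate the cells; cAMP rise reported by CNG channel membrane potential dye signal; 0% = forskolin plus galanin with DMSO and 100% = forskolin alone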
# SRC1 inh – inhibitors of human steroid receptor coactivator 1 (SRC1); HEK293 GAL4-SRC1 luciferase reporter, luminescence; inhibition, % at 3.6 µM; 0.12% of 360,000 active; AID 588354;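 active = inhibition above the campaign mean plus 3 SD, with each screening campaign given its own cutoff, cut at about 60% in these data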;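 note: 0% = DMSO treated cells and 100% = gossypol at 36 µM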
# NR2F2 inh – blocks human COUP-TFII nuclear receptor | 0.7% of 370,000 active | P24468 | inhibition, % at 8.6 µM | HEK293T NGFI-A luciferase reporter, luminescence;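 active = inhibition above a per-plate cutoff, mean inhibition of test wells between control levels plus 3 SD, cut at about 38% in these data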;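 note: cells cotransfected with COUP-TFII expression vector driving the NGFI-A reporter; 0% = median of COUP-TF2 test wells and 100% = reporter-only cells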
# NCOA3 inh – human NCOA3 inhibition; Q9Y6Q9; HEK293 GAL4-SRC3 luciferase reporter, luminescence; inhibition, % at 3.6 µM; 0.17% of 360,000 active;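 active = inhibition above a per-campaign cutoff, the mean of all compounds plus 3 SD, cut at about 60% in these data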;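 note: 0% = DMSO-treated cells and 100% = gossypol-treated cells at 36 µM; higher means less SRC3-driven luciferase light from the GAL4 reporter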
# NCOA2 inhibitor – human SRC2 (NCOA2) inhibition; HEK293 GAL4-SRC2 luciferase reporter, luminescence; inhibition, % at 9 µM; 0.17% of 370,000 active; AID 651957;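 active = inhibition above the mean inhibition of all tested compounds plus 3 SD, set per campaign, cut at about 52% in these data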;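 note: 0% = DMSO treated cells and 100% = cells given Gossypol at 36 µM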
# NR5A2 inv ag – suppresses constitutive activity of human LRH-1; 0.13% of 360,000 active; AID 602396; HEK293T StAR-luciferase reporter, LRH-1 transfected, 24 h; inhibition, % at 3.6 µM; O00482;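 active = inhibition above the mean inhibition of all tested compounds plus 3 SD, cut at about 73% in these data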;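 note: 0% = DMSO wells and 100% = reporter-only cells lacking LRH-1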
# GalR3 conf – GalR3 (human) antagonism, confirmation | AID 652245 | HEK293 GalR3 CNG cAMP biosensor, membrane potential fluorescence; galR3 fused to GalR1 carboxy tail; challenged with forskolin and galanin at EC90 | inhibition, % at 3 µM | shares compounds with GalR3 antag | 59% of 1,600 active;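 active = inhibition above the primary screen's cutoff, the mean inhibition of all screened compounds plus 3 SD, cut at about 13% in these data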;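 note: 0% = forskolin plus galanin and 100% = forskolin alone with DMSO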
# CNG parental – acts as nonspecific agonist in parental HEK-CNG cells | shares compounds with GalR3 antag | HEK293-CNG parental cells, cAMP membrane potential fluorescence; normalised: DMSO wells 0%, forskolin wells 100% | activation, % at 3 µM | 10% of 1,600 active | AID 652268; in the data active = activation above about 1.3%
# * marks the source's active call; other numbers are inactive results; . = no result given.
SMILES,GalR3 antag,SRC1 inh,NR2F2 inh,NCOA3 inh,NCOA2 inhibitor,NR5A2 inv ag,GalR3 conf,CNG parental
Cc1ccc(NC(=O)c2ccncc2)cc1S(=O)(=O)N(C)C,0.7,2.7,-3.3,7.5,-10.7,-4.5,.,.
COC(=O)c1sc(N2C(=O)C(O)=C(C(=O)c3ccc(C)o3)C2c2ccc(OC)c(OC)c2)nc1C (stereo unspecified),35.6*,-14.5,0.3,-36.2,0.2,-12.8,6.6,-0.4
CC1(C)Oc2ccc(C(=O)NC3CCCC3)cc2NC1=O,.,.,13.1,.,9.9,.,.,.
COC(=O)c1c(NC(=O)CCCC(=O)O)sc(C)c1C,-4.0,14.9,-6.2,-2.9,24.2,-1.0,.,.
C=CCn1c(SC2CCOC2=O)nc2sc(C)c(C)c2c1=O (stereo unspecified),35.2*,-4.1,7.5,6.1,3.8,-10.2,36.4*,0.4
CCOC(=O)c1sc(N2C(=O)C(O)=C(C(=O)c3ccc(C)o3)C2c2ccc(OC)c(OC)c2)nc1C (stereo unspecified),34.3*,-31.0,-4.0,-4.3,-23.6,-28.1,15.4*,-0.2
CCCC(=O)Nc1nnc(-c2ccc3c(c2)OCCO3)o1,13.7*,-44.5,-11.1,-13.3,-17.9,-43.4,8.1,0.4
C[n+]1c(-c2ccccc2)cc2c(=Cc3ccc([N+](=O)[O-])cc3)c3ccccc3n21,-0.6,0.2,-7.4,4.7,-10.2,-1.0,.,.
O=C(CCC(=O)c1cccs1)OCC(=O)c1ccc(Cl)s1,.,1.0,-2.7,-6.0,-5.7,6.9,1.1,0.2
Cc1cc(OCC(=O)Nc2ccncc2)ccc1Cl,-6.1,0.1,19.9,10.5,13.1,17.5,.,.
COc1cccc(C(=O)/C=C/c2ccc(OCC#N)c(OC)c2)c1,19.6*,-8.4,18.4,46.6,21.2,13.8,0.7,0.2
CC(NC(=O)Nc1nnc(C(F)(F)F)s1)(C(F)(F)F)C(F)(F)F,80.9*,59.0,45.0*,83.5*,21.9,89.6*,88.0*,0.3
CCCOc1ccc(Cn2c(=O)oc3ccc(C)cc32)cc1OC,14.0*,-46.5,12.3,1.4,17.4,7.2,-0.4,0.1
COc1ccc(/C=C/C(=O)c2cc3cccc(OC)c3oc2=O)cc1,23.8*,-11.0,10.2,10.6,-12.0,0.3,9.2,0.4
CCOC(=O)N1C(=O)C[C@](Sc2ccc(OC)cc2)(C(=O)N2CCCC2)[C@H]1c1ccc(OC)cc1,.,.,10.8,.,-20.0,.,.,.
O=C(N/N=C\c1ccc(-c2ccc([N+](=O)[O-])cc2)o1)c1ccc2c(c1)OCO2,-9.3,-25.4,1.3,-5.1,0.9,10.3,.,.
CCSc1nsc(NC(=O)Nc2cccc(F)c2)n1,69.3*,22.5,34.0,45.1,10.5,23.5,28.2*,-0.9
CCCCOc1ccc(C(=O)Nc2ccc(CN3CCOCC3)cc2)cc1,-8.1,17.0,31.6,5.4,28.4,20.1,.,.
CCOc1ccc(C2C(C(=O)c3ccc(C)o3)=C(O)C(=O)N2c2nc(C)c(C(=O)OC)s2)cc1 (stereo unspecified),13.2*,-25.6,-36.7,-39.4,-51.4,-37.7,15.2*,0.1
O=C(c1ccccc1Cl)N1CCC(Oc2cccnc2)CC1,.,.,-1.9,.,13.3,.,.,.
COC(=O)C1=C(C)N(C)C(=NCc2ccc(OC)cc2)NC1c1cccc(C(F)(F)F)c1 (stereo unspecified),-6.5,.,-24.6,.,-14.6,.,.,.
CCCCNC(=O)COC(=O)c1ccccc1F,18.6*,-20.2,-2.2,18.2,-7.5,-0.9,2.2,0.0
NNc1ncnc2scc(-c3ccc(Cl)cc3)c12,-3.7,17.1,12.5,23.4,10.4,14.4,.,.
CCN=C1S/C(=C\c2cc(OCC)c(O)cc2Br)C(=O)N1CC,15.9*,1.7,10.5,3.1,-3.0,10.4,21.1*,0.1
Nc1nnnn1/N=C\c1ccc(Cl)c([N+](=O)[O-])c1,18.0*,16.6,-11.9,21.1,-2.7,-2.7,13.8*,0.1
SMILES,GalR3 antag,SRC1 inh,NR2F2 inh,NCOA3 inh,NCOA2 inhibitor,NR5A2 inv ag,GalR3 conf,CNG parental
CC(Sc1nc(N)c2c3c(sc2n1)CSC(C)(C)C3)C(=O)Nc1ccccc1 (stereo unspecified),53.9*,6.1,21.6,16.1,12.3,5.6,45.0*,0.1
O=C1CCCN1c1ccc(S(=O)(=O)NCCOc2ccccc2)cc1,-7.9,14.9,-3.0,13.0,25.6,9.2,.,.
COc1ccc(S(=O)(=O)N2CCOCC2)cc1NC(=O)CCNC(=O)c1ccc(Cl)cc1,-4.1,-4.6,3.8,-11.3,12.0,-8.5,.,.
CC1(C)Oc2ccc(C(=O)N3CCCC3)cc2NC1=O,.,.,-1.1,.,15.9,.,.,.
CN(CCCOC(=O)c1occ2ccccc12)C1CN(Cc2cn(Cc3ccccc3Cl)nn2)S(=O)(=O)C1 (stereo unspecified),.,.,14.5,.,-29.2,.,.,.
CC(C)(C)CC(=O)Nc1nnc(C(F)(F)F)s1,-1.0,3.9,4.5,18.4,-12.5,19.2,.,.
O=C(NC1CCCCN(Cc2cccc(Cl)c2)C1=O)c1ccc2ccccc2c1 (stereo unspecified),.,.,-7.3,.,-6.1,.,.,.
CC(C)CNc1cccc2c1S(=O)(=O)N(Cc1cn(Cc3ccc(C(F)(F)F)cc3)nn1)Cc1ccccc1O2,.,.,4.0,.,7.8,.,.,.
COC(=O)[C@@]1(C(C)C)N=C(c2cc(OC)c(OC)c(OC)c2)[C@]2(O1)C(=O)N(Cc1cn(Cc3ccccc3)nn1)c1ccc(F)cc12,.,.,-11.7,.,-0.6,.,.,.
COc1ccc(Cn2cc(COC(=O)Nc3ccc(F)cc3)nn2)cc1,.,.,-17.4,.,15.3,.,.,.
CCOC(=O)C1(CCOc2ccccc2)CCN(Cc2ccc(OC)c(COC)c2)CC1,12.8*,11.9,24.1,24.8,12.7,17.8,63.7*,3.5*
CC(=O)c1ccc(NC(=O)NC2CCCCN(Cc3cccc(Cl)c3)C2=O)cc1 (stereo unspecified),.,.,25.3,.,10.3,.,.,.
Cc1onc(-c2ccccc2Cl)c1C(=O)NNC(=O)c1cccc(F)c1,13.0*,-31.4,-18.3,-1.1,5.9,-9.4,15.5*,0.0
Cc1occc1-c1n[nH]c(=S)n1-c1ccccc1,-3.0,-21.8,4.5,2.5,4.8,5.3,.,.
COc1ccc(NC(=S)N(Cc2cccc(Br)c2)CC2CCC(C(=O)O)CC2)cc1 (stereo unspecified),-3.6,-9.2,-6.9,7.9,-26.3,4.7,.,.
N#CCSc1nc(N)c(C#N)c(C2CCCCC2)c1C#N,72.1*,-10.4,-46.5,12.5,-14.4,10.5,88.1*,-0.3
